Results: the supplement of paper PMC6555819

Assays:
Assay in all cases: PBM binding z-score (relative to random genomic background probes); higher = stronger binding; sequences stand for … in GC…GCGATTGACAGCGTAGAATGAAGG
[1] = test system: FXR:RXRa (NR concentration 270 nM, RXRa partner concentration 90 nM)
How it was run: (§1)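 Scanned fluorescence from custom Agilent 4×180K protein-binding microarrays was regression-normalized. Binding z-scores use random background probes as reference. Ligand-free nuclear receptor dimers were incubated on the arrays for 1 h and detected with antibodies against each partner (one per run).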

[2] = test system: LXRa:RXRa (NR concentration 270 nM, RXRa partner concentration 90 nM)
How it was run: as §1

[3] = test system: LXRa homodimer (NR concentration 270 nM)
How it was run: as §1

[4] = test system: LXRb:RXRa (NR concentration 270 nM, RXRa partner concentration 90 nM)
How it was run: as §1

[5] = test system: LXRb homodimer (NR concentration 270 nM)
How it was run: as §1

[6] = test system: PPARa:RXRa (NR concentration 270 nM, RXRa partner concentration 90 nM)
How it was run: as §1

[7] = test system: PPARg:RXRa (NR concentration 180 nM, RXRa partner concentration 90 nM)
How it was run: as §1

[8] = test system: PPARg:RXRa 270nM:90nM, anti-RXR (NR concentration 270 nM, RXRa partner concentration 90 nM)
How it was run: as §1

[9] = test system: PPARg:RXRa 30nM:10nM, anti-RXR (NR concentration 30 nM, RXRa partner concentration 10 nM)
How it was run: as §1

[10] = test system: PPARg:RXRa 90nM:30nM, anti-RXR (NR concentration 90 nM, RXRa partner concentration 30 nM)
How it was run: as §1

[11] = test system: PPARg:RXRa DBDmut IVT, anti-RXR (DBD mutation: RXRa K156A/R161A, NR concentration 270 nM, RXRa partner concentration 90 nM)
How it was run: as §1

[12] = test system: PPARg:RXRa IVT, anti-PPARg (NR concentration 270 nM, RXRa partner concentration 90 nM)
How it was run: as §1

[13] = test system: PPARg DBDmut:RXRa IVT, anti-PPARg (DBD mutation: PPARg1 K132A/R137A, NR concentration 270 nM, RXRa partner concentration 90 nM)
How it was run: as §1

[14] = test system: PPARg DBDmut IVT, anti-PPARg (DBD mutation: PPARg1 K132A/R137A, NR concentration 270 nM)
How it was run: as §1

[15] = test system: PPARg homodimer (NR concentration 180 nM)
How it was run: as §1

[16] = test system: PXR:RXRa (NR concentration 270 nM, RXRa partner concentration 90 nM)
How it was run: as §1

[17] = test system: PXR homodimer (NR concentration 270 nM)
How it was run: as §1

[18] = test system: RARa:RXR (NR concentration 270 nM, RXRa partner concentration 90 nM)
How it was run: as §1

[19] = test system: RARa homodimer (NR concentration 270 nM)
How it was run: as §1

[20] = test system: RARb:RXRa (NR concentration 270 nM, RXRa partner concentration 90 nM)
How it was run: as §1

Sequence	PBM binding z-score [1]	PBM binding z-score [2]	PBM binding z-score [3]	PBM binding z-score [4]	PBM binding z-score [5]	PBM binding z-score [6]	PBM binding z-score [7]	PBM binding z-score [8]	PBM binding z-score [9]	PBM binding z-score [10]	PBM binding z-score [11]	PBM binding z-score [12]	PBM binding z-score [13]	PBM binding z-score [14]	PBM binding z-score [15]	PBM binding z-score [16]	PBM binding z-score [17]	PBM binding z-score [18]	PBM binding z-score [19]	PBM binding z-score [20]
TCTTGTAGATCAACAGGAGGTTCAGAAAGATCGA	0.027	-0.0973	-0.476	-0.000896	-0.414	0.453	-0.062	1.25	2.65	2.18	1.5	0.779	0.136	0.251	-0.725	0.256	-0.264	0.00715	-0.572	0.0281
CGTCAAAGTTCAAGGTAGCGTAACAGAAAGCAGC	5.54	5.8	2.95	3.18	0.738	4.56	3.8	5.04	2.26	3.89	0.367	1.36	-0.0381	0.0782	3.03	3.84	2.73	3.35	0.828	5.01
ACTAGCAGGCCAAGTTTCGGTCACTCAAACAAAG	-0.253	-0.249	0.38	-0.133	-0.471	-0.0764	-0.26	-0.531	-0.703	-0.73	0.73	0.753	-0.762	-0.738	-0.0877	-0.355	-0.0865	0.0207	-0.205	1.56
CCGACTGGGGCACAAAGGTTACCATACCATCCGG	0.682	0.574	0.127	1.44	-1.09	3.24	4.16	5.34	2.72	5.14	3.32	4.48	-0.0878	-1.02	0.929	1.58	0.126	2.57	0.061	2.31
CGAACTATGTCAGAACAGGACAGTGAAGGATGAT	0.0056	-0.347	-0.162	-0.473	0.636	0.0465	0.811	0.229	0.135	-0.000779	1.99	1.16	0.888	0.9	0.278	-0.225	0.0805	0.0752	0.625	0.461
GGAACGAGGGCAAAGATGATAGCATCTGTCGACG	0.376	0.281	-0.604	0.258	-0.642	2.65	3.63	4.6	2.92	4.39	3.87	3.02	-0.58	0.0962	0.289	0.215	-0.309	0.189	-0.373	1.98
CCGACTGAGGCAAAGGTTACCATACTCAGTACGA	0.7	1.19	-0.159	1.48	-0.611	3.69	6.77	6.76	4.81	6.88	0.849	2.47	-0.356	-0.203	1.16	1.56	0.0581	2.31	0.408	1.78
TCTAGTAGATCAATAGAGGTTAAGAAAGTGCGCT	0.905	3.79	0.28	1.96	-0.599	1.98	0.362	1.7	2.76	2.4	1.7	0.843	-0.106	0.138	0.0842	3.18	0.411	1.81	0.23	0.908
CCAGACAGGTGAGAAGGTAAGTCAGCCTCGATTA	0.146	0.152	-0.318	0.215	-0.265	0.66	0.255	0.254	-0.405	-0.0734	0.908	0.37	-1.11	-0.901	0.826	0.0674	0.339	0.396	0.66	0.566
ATGTCTAGGTAAAGATAGTTCAGTGAATGCAAAT	0.0456	4.09	0.552	0.617	0.0209	0.376	0.701	0.217	0.312	0.184	1.16	1.51	0.413	1.23	0.188	0.798	0.588	0.428	0.724	0.63
TAGCCTAGGTCATGCTGGCCAGTATAGTGTCGGC	3.83	3.03	0.0898	1.88	-0.303	3.25	1.99	2.15	0.0868	1.11	1.89	3.11	0.437	-0.89	0.715	1.16	-0.737	2.21	-0.528	3.84
TCTTGTAGATCAAGCAGGTTAAGAACGCCTGAGT	0.558	0.44	-0.0745	0.534	-0.492	0.851	-0.197	1.21	2.6	1.7	1.42	0.613	-0.194	-0.44	-0.0997	0.399	0.197	0.48	-0.305	0.23
ATACCAAGGTGATCGTGGGGTCGTTGATACTAAC	1.56	1.27	0.187	2.56	0.143	2.42	0.805	0.876	0.0671	0.468	0.765	1.54	0.837	0.583	1.5	3.05	1.11	2.65	0.577	1.33
CCTACTGGGCCAGGAAAGGTCATTGATTCAGTGA	3.42	4.12	3.32	3.74	-0.202	4.18	1.95	3.03	0.929	2.15	2.65	3.05	-0.225	-1.01	2.36	4.78	0.786	4.87	0.0596	3.71
